Assay results from the supplement of paper PMC9023506.
Counter-ions that a name gives are not always drawn.

system: Danio rerio larvae (5 dpf); experiment: activity during period 15 (no stimuli), difference vs DMSO (percentage points (treated minus DMSO)); higher = more of the behaviour than the DMSO vehicle control; conditions: 10 µM; exposure time: 3 h pre-incubation + 3 h imaging
Description: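 5-dpf wild-type zebrafish larvae were imaged in 96-well plates. They were treated with 190 Tocris FDA-approved drugs at 10 µM (1 µl/ml DMSO) for 3 h before and 3 h during imaging at 28.5 °C, 48 larvae per drug. Automated image analysis gave % time moving and optomotor responses. Values are drug group mean minus DMSO vehicle mean (n=844), in percentage points, for 10 behaviours.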

Structure (SMILES) | activity during period 15
CC[C@@H](C(N)=O)N1CCCC1=O [Levetiracetam] | 4.21
Cc1cccc([C@H](C)c2c[nH]cn2)c1C [Dexmedetomidine hydrochloride] | -35.2
O=c1[nH]c2ccccc2n1C1CCN(CCCC(c2ccc(F)cc2)c2ccc(F)cc2)CC1 [Pimozide] | -8.89
COc1cc2c(cc1OC)C1CC(=O)C(CC(C)C)CN1CC2 (configuration not stated) [Tetrabenazine] | 3.06
CC(O)(CS(=O)(=O)c1ccc(F)cc1)C(=O)Nc1ccc(C#N)c(C(F)(F)F)c1 (configuration not stated) [Bicalutamide] | 5.81
CN1C[C@H](C(=O)N[C@]2(C)O[C@@]3(O)[C@@H]4CCCN4C(=O)[C@H](Cc4ccccc4)N3C2=O)C[C@@H]2c3cccc4[nH]cc(c34)C[C@H]21 [Dihydroergotamine mesylate] | 1.37
CC(C)C[C@H]1C(=O)N2CCC[C@H]2[C@]2(O)O[C@](NC(=O)[C@@H]3C=C4c5cccc6[nH]c(Br)c(c56)C[C@H]4N(C)C3)(C(C)C)C(=O)N12 [Bromocriptine mesylate] | 3.6
C=CCN1C[C@H](C(=O)N(CCCN(C)C)C(=O)NCC)C[C@@H]2c3cccc4[nH]cc(c34)C[C@H]21 [Cabergoline] | -8.5
C=C1C[C@@H]2[C@H](CC[C@]3(C)C(=O)CC[C@@H]23)[C@@]2(C)C=CC(=O)C=C12 [Exemestane] | -15.7
CCN(C)C(=O)Oc1cccc([C@H](C)N(C)C)c1 [Rivastigmine tartrate] | -7.13
N[C@@H]1C[C@H]1c1ccccc1 [Tranylcypromine hydrochloride] | -10.3
COc1ccc(C(CN(C)C)C2(O)CCCCC2)cc1 (configuration not stated) [Venlafaxine hydrochloride] | -20.4
